# Experimental data from PubChem BioAssay (EPA / NIEHS).
# Values joined by “and” are separate entries in the source; they are usually repeats but may differ in a detail not shown here. Identical values can stand only once. The source holds several records for some structures; these can differ, active in one and inactive in another. Active and inactive are the calls of the source. How the source made its calls: active means hit-call score of the fitted dose curve at least 0.9, where 1 is the maximum; inactive means score below 0.9.
# Test: BSK_BT_Bcell_Proliferation: Viability Assessment in the BioMAP Diversity Plus: BT Assay for B cell Proliferation (AID 2284227)
# Conditions: primary human B cells with PBMC
# Experimental: BSK_BT is a cell-based, multiplexed-readout assay that uses B cell and peripheral blood mononuclear cells, a human vascular primary cell co-culture, with measurements taken at 24 hours after chemical dosing in a microplate: 96-well plate.BSK_BT_Bcell_Proliferation is an assay component measured in the BSK_BT assay. It measures protein content, a form of viability reporter, as detected with absorbance signals by Sulforhodamine staining technology.Data from the assay component BSK_BT_Bcell_Proliferation was analyzed at the endpoint, BSK_BT_Bcell_Proliferation, in the positive analysis fitting direction relative to DMSO as the negative control and baseline of activity. Using a type of viability reporter, gain or loss-of-signal activity can be used to understand cellular changes in viability. To generalize the intended target to other relatable targets, this assay endpoint is annotated to the 'cell cycle' intended target family, where the subfamily is 'proliferation'.
# The levels of cell surface (or secreted, indicated by the prefix "s") biomarker endpoints were measured by ELISA. Overt cytotoxicity to cells in confluent adherent cultures (all systems other than the BT system) was assessed by measuring total protein levels using sulforhodamine B (SRB) staining in parallel cultures at the time of biomarker measurements, indicated as SRB endpoints. For proliferation assays for adherent cell types, individual cell types are cultured at sub-confluence and relative cell numbers quantified by SRB staining at time points optimized for each system (48 h: 3C and CASM3C systems; 72 h: BT and HDF3CGF systems; 96 h: SAg system). SRB was performed by staining cells with 0.1% SRB after fixation with 10% TCA and reading wells at 560 nm.Viability and proliferation of PBMC (T cells) was quantified by Alamar Blue reduction for the SAg and BT systems. For PBMC viability (referred to as PBMC Cytotoxicity within the assay endpoint names), cells were plated (75,000/well in a 96-well plate) and then chemical samples added for 1 h before addition of activators, SEB and TSST-1 (20 ng/mL final concentration each). Cells were incubated for 90 h. Then, Alamar Blue (20 uL/well) (Invitrogen, Cat DAL1100) was added for 6 h, and the plates were read with a fluorescence microplate reader at 546/580 nm (excitation/emission). For PBMC proliferation, cells were plated and activated as above but incubated for only 16 h prior to addition of Alamar Blue. Plates were read after 6 h.
Compound,AC50,outcome
CNC(=O)Oc1cc(C)c(SC)c(C)c1,20.1 µM (active),–
COCC(=O)N(c1c(C)cccc1C)N1CCOC1=O,–,inactive
CC(=O)/C=C/c1ccccc1,26.1 µM (active),–
CC(C)(C)C(O)C(Oc1ccc(-c2ccccc2)cc1)n1cncn1 (stereo unspecified),29.8 µM (active),–
O=c1[nH]c(Cl)c(Cl)cc1Cl,–,inactive
CC(C)COP(=O)(OCC(C)C)OCC(C)C,–,inactive
O=C(O)CCCc1ccc(N(CCCl)CCCl)cc1,12.7 µM (active) and 13 µM (active),–
Clc1ccc(-c2ccccc2)cc1,–,inactive
CC(C)(C)C(=O)CCl,–,inactive
CC(C)CCCCCCCOC(=O)c1ccccc1C(=O)OCCCCCCCC(C)C,–,inactive
CCc1cc(C)cc(CC)c1-c1c(OC(=O)C(C)(C)C)n2n(c1=O)CCOCC2,–,inactive
O=C1C(Cl)=C(Cl)C(=O)C(Cl)=C1Cl,26 µM (active),–
COC(C)(C)CCC[C@H](C)C/C=C/C(C)=C/C(=O)OC(C)C,28.8 µM (active),–
O=c1c2ccccc2c(=O)c2c1cc(Cl)c1[nH]c3c([nH]c12)c(Cl)cc1c(=O)c2ccccc2c(=O)c13,–,inactive
CCC(C)c1cc([N+](=O)[O-])cc([N+](=O)[O-])c1OC(=O)C=C(C)C (stereo unspecified),32.6 µM (active),–
Cc1ccc(OP(=O)(Oc2ccc(C)cc2)Oc2ccc(C)cc2)cc1 (tested in a mixture with another compound),–,inactive
Oc1cc(Cl)ccc1Cl,–,inactive
C=CC(=O)OCC(CC)CCCC (stereo unspecified),–,inactive
CCCOC(=O)c1ccccc1C(=O)OCCC,–,inactive
O=S(=O)(c1ccccc1)c1ccccc1,–,inactive
C=CCN(CC=C)C(=O)C(Cl)Cl,–,inactive
CCCCCCCCCCCC#N,–,inactive
c1ccc(Nc2ccc3ccccc3c2)cc1,27.2 µM (active),–
O=P1(NCCCl)OCCCN1CCCl (stereo unspecified),–,inactive
CC(C)CCCCCCCOP(=O)(Oc1ccccc1)Oc1ccccc1,29.5 µM (active),–
O=C1C=CC(=O)C=C1,17.8 µM (active) and 24.2 µM (active),–
CC1(C)[C@H](C(=O)O[C@H](C#N)c2cccc(Oc3ccccc3)c2)[C@@H]1C=C(Br)Br,20 µM (active),inactive
CC(C)(c1cc(Cl)c(O)c(Cl)c1)c1cc(Cl)c(O)c(Cl)c1,–,inactive
Nc1ccc(-c2ccc(N)c(N)c2)cc1N,–,inactive
O=[N+]([O-])C=Cc1ccccc1,6.33 µM (active),–
